This is a sample that favours compounds with a hit; in the whole collection about 1.8% have one here.
ugtP null kill: compounds lethal to S. aureus RN4220 ugtP deletion mutant | 330,000 compounds, 0.54% hits | growth inhibition, % (test concentration not listed) | OD600 growth, 16 h; in the data active = growth inhibition above about 68%;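 note: plate controls were untreated wells for no effect and antibiotic for full effect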
DUSP3 inh: blocks human VHR1 dual specificity phosphatase; P51452; inhibition, % at 13.3 µM; 290,000 compounds, 0.52% hits; AID 1654; recombinant VHR phosphatase, pNPP absorbance; in the data active = inhibition above about 50%
Target sequence (P51452 whole entry, looked up): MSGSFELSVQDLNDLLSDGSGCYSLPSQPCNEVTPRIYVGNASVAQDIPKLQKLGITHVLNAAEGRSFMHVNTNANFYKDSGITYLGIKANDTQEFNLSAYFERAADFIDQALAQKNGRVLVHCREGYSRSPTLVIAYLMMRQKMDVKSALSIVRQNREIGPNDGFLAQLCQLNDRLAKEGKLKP
PrPC TRFRET: inhibitors of human cell surface prion protein PrPC. 370,000 compounds, 0.43% hits. TR-FRET read-out. P04156. inhibition, % at 13.8 µM; in the data active = inhibition above about 24%; note: 0% = median of the test wells and 100% = reference compound wells
PfHsp40 rescue: rescue of PfHsp40-mediated yeast toxicity; S. cerevisiae expressing PfHsp40, growth rescue, ATP luminescence; growth rescue, % at 12.5 µM; 340,000 compounds, 0.68% hits; AID 504582; in the data active = growth rescue above about 28%, passing the limit was not always enough;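 note: yeast W303a lacking pdr1 and pdr3 grown in galactose medium; growth measured after three days at 30 °C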
RN4220 kill: S. aureus RN4220 growth inhibition; 330,000 compounds, 0.33% hits; OD600, 16 h; inhibition, % (no concentration beside the values); in the data active = inhibition above about 85%;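 note: plate controls were untreated cells for no effect and reference antibiotic for full effect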
Numbers without * were called inactive; / = not tested or not shown.

SMILES	ugtP null kill	DUSP3 inh	PrPC TRFRET	PfHsp40 rescue	RN4220 kill
CS(=O)(=O)N1CCN(c2ccc([N+](=O)[O-])c(NCc3ccc(Cl)cc3)c2)CC1	-14	90*	-2	-1	1
CN1CCN(C(=O)c2cc(COc3ccc(F)cc3Cl)on2)CC1c1ccccc1 (centres undefined)	6	22	2	139*	4
N#CCc1ccc(NC(=O)/C=C/c2ccc([N+](=O)[O-])o2)cc1	100*	5	/	1	101*
O=C(Nc1cccnc1)Nc1cc(Cl)cc(Cl)c1	99*	18	4	-2	100*
O=C1/C(=C/c2ccc(Cl)cc2)SC(=S)N1CCC(=O)N1CCCCC1CCO (centres undefined)	5	-2	-4	0	-1
COc1ccc(C(=O)NN=Cc2coc3ccc(Cl)cc3c2=O)cc1	3	/	/	/	0
O=C(Nc1ccc(N2CCOCC2)c(Cl)c1)c1cccc(-n2cnnc2)c1	3	23	-3	0	0
COc1ccc(OC)c(CNC(=O)C2CCN(S(=O)(=O)N3CCCCC3)CC2)c1	3	51*	2	-1	-2
Cc1cc(C(=O)CCl)c(C)n1CCc1ccc(Cl)cc1	97*	-3	-8	0	93*
S=c1[nH]nc(-c2ccco2)n1N=Cc1cccc(Cl)c1Cl	-14	/	/	/	7
CN(C)CCCNc1cc(C(C)(C)C)nc2c(-c3ccc(Cl)cc3)cnn12	100*	16	0	44*	101*
COc1cc2c(cc1OC)C(Cc1ccc(O)cc1)NCC2 (centres undefined)	2	0	1	-1	10
CCc1nc(C)cn1S(=O)(=O)c1ccc([N+](=O)[O-])cc1	94*	16	-4	0	97*
Cc1nnc(SCc2nc3scc(-c4ccccc4)c3c(=O)[nH]2)s1	0	10	4	2	4
COc1ccc(C2=NOC(CNC(N)=S)C2)cc1 (centres undefined)	83*	18	5	0	73
Cc1ccc(NC(=O)c2ccccc2O)cc1	-13	54*	-6	13	-11
COC(=O)C1=C(C)N(c2ccc(Cl)cc2)C(=Cc2cccs2)C1=O	-14	/	/	/	21
O=C(CC1(O)C(=O)Nc2ccccc21)c1ccccc1 (centres undefined)	7	-13	0	0	3
COc1cc(NC(=O)COC(=O)C=Cc2c(C)nn(-c3ccc(F)cc3)c2Cl)cc(OC)c1	-4	/	/	/	5
CC1(C)CC(NS(=O)(=O)OCC(Cl)(Cl)Cl)c2cc(C#N)ccc2O1 (centres undefined)	99*	20	-2	14	99*
COC(=O)C(CC(C)C)N(Cc1ccccc1)S(=O)(=O)N(Cc1ccccc1)C(CC(C)C)C(=O)OC (centres undefined)	-3	/	/	/	-2
Nc1nn2c(-c3ccccc3)cc(=O)[nH]c2c1N=Nc1ccc(Br)cc1	100*	111	2	0	100*
O=C(O)/C(=C\c1ccccc1OC(F)F)c1ccc(-c2ccccc2)cc1	-16	-4	-1	1	19
CCCc1nnc(NC(=O)c2c(O)c3cccc4c3n(c2=O)CC4)s1	100*	-1	/	/	101*
Cc1ccc(NC(=O)c2nc[nH]c2C(=O)NC(C)c2ccccc2)cc1 (centres undefined)	-9	/	/	/	-1
SMILES	ugtP null kill	DUSP3 inh	PrPC TRFRET	PfHsp40 rescue	RN4220 kill
Cc1cccc(CSc2nnnn2-c2ccccc2)c1	-10	12	6	33*	5
COc1ccc(C(=O)N/C(=C\c2cccc3ccccc23)C(=O)N2CCN(C)CC2)cc1OC	4	6	-6	1	10
CCN(CC)S(=O)(=O)c1cccc(C(=O)NCC(c2ccccc2)N(C)C)c1 (centres undefined)	3	-8	-10	97*	4
O=C1Nc2ccccc2/C1=N/N=C/c1ccc(-c2ccc([N+](=O)[O-])cc2)o1	/	54*	3	1	/
O=C(Nc1cccc(Cl)c1)c1ccc2c(c1)OCCO2	-1	10	5	81*	6
C=CCC[C@H](Cc1ccc(F)cc1)C(=O)OC[C@H](Cc1c[nH]c2ccccc12)NC(=O)[C@H](CC=C)CC(=O)NCCO	/	/	-1	32*	/
O=C(CC(=O)Nc1ccc(Cl)c(Cl)c1)NN=Cc1ccc(O)cc1	-11	/	/	/	3
CC1CC=CC2C1C(=O)N(Cc1ccccc1)C2c1ccc(C=Cc2ccccc2)cc1F (centres undefined)	-3	/	/	/	-3
CC1=C(C(=O)c2ccccc2)C(c2ccc(O)cc2)NC(=S)N1 (centres undefined)	5	-6	-4	0	4
Cc1cccc(C(=O)NCC(=O)NNC(=O)c2ccccc2O)c1	3	/	1	1	0
CCCC(C)NC(=O)c1sc2nc3n(c(=O)c2c1C)CCC3 (centres undefined)	8	54*	-7	20	8
C=CCn1c(Sc2ncc([N+](=O)[O-])s2)n[nH]c1=O	89*	17	-22	0	27
Cc1nc2ccccc2c(=O)n1N=Cc1ccc2ccccc2c1O	15	/	/	/	6
